Test results reported in PubChem BioAssay.
A number with no mark means an inactive call.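 How the source made its calls, unless noted: active means cell viability at or below a set limit in both duplicate runs, the limit being the all-compound median minus 4 SD (cut at about 23% in these data, passing the limit was not always enough); inconclusive means no clear call, values can overlap the other calls; inactive means the rest.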 Results filed as inconclusive are left out.

assay: viability gain of MRP-1-high H69AR cells under doxorubicin, pilot screen, MRP-1 activator project, CellTiter-Glo, duplicate (AID 807;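 active means viability increase at or above a cutoff of the median across tested compounds plus 3 SD, cut at about 8.5% in these data, passing the limit was not always enough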;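 further: compound pretreatment 18-22 h then 72 h combined with doxorubicin; 0% = doxorubicin alone and 100% = vehicle without doxorubicin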); details: H69AR viability with doxorubicin, CellTiter-Glo luminescence; at 10 µM; hits give high values

**Q.** With CCOc1ccc(OCC)c(Nc2cc(C)nc3ncnn23)c1 as the compound, how does the viability increase read?
**A.** -3.71%

**Q.** Which viability increase does the source give for O=C(COc1ccc(Cl)cc1)OCC(=O)N1CCCC1 here?
**A.** -2.32%

**Q.** For O=C(CSc1nnc(-c2ccccn2)n1Cc1ccco1)c1ccc(Cl)cc1, which viability increase is on record?
**A.** -2.56%

**Q.** For CCc1ccccc1NC1c2ccccc2C(=O)N1Cc1ccco1 (stereo not given), which viability increase is on record?
**A.** -4.71%

**Q.** For C=C1CC2C=C(NC(C)=O)CC(C1)C2 (stereo not given), which viability increase is on record?
**A.** -0.27%

**Q.** For O=C(NC1CCCc2ccccc21)C1CCN(c2c(N3CCCC3)c(=O)c2=O)CC1 (stereo not given), which viability increase is on record?
**A.** -3.06%

**Q.** For CSc1cccc(NS(=O)(=O)c2cccc3nsnc23)c1, which viability increase is on record?
**A.** -0.51%

**Q.** Which viability increase does the source give for O=C1c2oc3ccccc3c(=O)c2C(c2cccc(O)c2)N1c1ccccn1 (stereo not given) here?
**A.** -0.37%

**Q.** Which viability increase does the source give for COc1cc(SC)ccc1C(=O)Nc1ccc2c(c1)OCCO2 here?
**A.** -0.82%

**Q.** For Cc1occc1-c1nc(-c2ccccn2)no1, which viability increase is on record?
**A.** -4.5%

**Q.** With Cc1ccccc1NS(=O)(=O)c1cccc(-c2nnc(-c3ccccc3)o2)c1 as the compound, how does the viability increase read?
**A.** -0.75%

**Q.** With O=C(N[C@@H](Cc1ccccc1)C(=O)O)c1cccnc1 as the compound, how does the viability increase read?
**A.** 0.01%

**Q.** With COc1ccccc1-n1c2c(cc(C(=O)N3CCC(C)CC3)c1=O)C(=O)CC(C)(C)C2 as the compound, how does the viability increase read?
**A.** -0.6%

**Q.** For O=C(c1cc(-c2ccccc2O)on1)N1CCCC1, which viability increase is on record?
**A.** -4.17%

**Q.** For CSc1ccc(S(=O)(=O)Nc2ccc3c(c2)OCCO3)cc1, which viability increase is on record?
**A.** -3.95%

**Q.** Which viability increase does the source give for Cn1c(=O)c2c(nc(N3CCN(Cc4ccccc4)CC3)n2CCSc2ncccn2)n(C)c1=O here?
**A.** -0.19%

**Q.** For Cc1cccc(-c2nc(CS(=O)CC(=O)N3CCc4ccccc4C3)c(C)o2)c1 (stereo not given), which viability increase is on record?
**A.** -4.54%

**Q.** With CCCN1CCN(C(=O)Cn2ncc3ccccc32)CC1 as the compound, how does the viability increase read?
**A.** -2.31%

**Q.** Which viability increase does the source give for Cc1ccc(CNC(=O)CS(=O)Cc2nc(-c3cccs3)oc2C)cc1 (stereo not given) here?
**A.** -2.97%

**Q.** Which viability increase does the source give for CC(C)N(Cc1nc(-c2ccccc2)no1)C(=O)COc1ccccc1 here?
**A.** -3.65%

**Q.** For COc1ccc(Cl)cc1NC(=O)Cn1c(=O)n2nc(C)nc2c2ccccc21, which viability increase is on record?
**A.** -7.15%

**Q.** With COc1cc2c(=O)n(Cc3ccccc3)c(=O)n(CC(=O)NCC3CCCO3)c2cc1OC (stereo not given) as the compound, how does the viability increase read?
**A.** -0.67%

**Q.** With O=C(Cc1cc(=O)[nH]c(=O)[nH]1)N1CCN(C(=O)c2ccco2)CC1 as the compound, how does the viability increase read?
**A.** -2.96%

**Q.** Which viability increase does the source give for O=S(=O)(NCCSc1nc2ccccc2o1)c1ccccc1 here?
**A.** -1.25%

**Q.** For Cc1cc(Nc2cc(C(=O)O)ccc2C)n2ncnc2n1, which viability increase is on record?
**A.** 0.41%

**Q.** With CC1CN(c2nc3c(c(=O)[nH]c(=O)n3C)n2Cc2ccccc2F)CC(C)O1 (stereo not given) as the compound, how does the viability increase read?
**A.** -1.3%

**Q.** Which viability increase does the source give for COc1ccc(-c2cn3c(C)c(C(=O)NC(C)(C)C)sc3n2)cc1 here?
**A.** -5.94%

**Q.** Which viability increase does the source give for C=C(C)Cn1c(C2CC(=O)N(c3ccccc3F)C2)nc2ccccc21 (stereo not given) here?
**A.** -2.5%

**Q.** Which viability increase does the source give for O=C1C2CCCN2C(c2ccc(F)c(F)c2)N1c1cccc(Cl)c1 (stereo not given) here?
**A.** -0.86%

**Q.** Which viability increase does the source give for COc1ccc(C2CC(=O)N3CN(c4ccc(C)c(Cl)c4)CSC3=C2C#N)cc1 (stereo not given) here?
**A.** -5.36%

**Q.** For O=C(c1ccco1)c1cn[nH]c1-c1ccc(Cl)cc1O, which viability increase is on record?
**A.** -2.19%

**Q.** For O=C(Cn1cc(C(=O)c2cccs2)c2ccccc21)NCc1ccc2c(c1)OCO2, which viability increase is on record?
**A.** -2.32%

**Q.** With O=C(NCCCN1CCOCC1)C1CCC(=O)N1CCc1ccccc1 (stereo not given) as the compound, how does the viability increase read?
**A.** -0.18%

**Q.** Which viability increase does the source give for O=C(Nc1ccc2c(c1)OCO2)C(c1ccccc1)N1CCCCC1 (stereo not given) here?
**A.** -1.69%

**Q.** Which viability increase does the source give for COc1ccccc1-n1c(CNC(=O)c2ccco2)nnc1SCC(=O)Nc1nccs1 here?
**A.** -5.08%

**Q.** For Cc1c(N2C(=O)CSC23C(=O)Nc2ccccc23)c(=O)n(-c2ccccc2)n1C (stereo not given), which viability increase is on record?
**A.** -3.38%

**Q.** For CCCc1nnc(NC(=O)CCC(=O)O)s1, which viability increase is on record?
**A.** -1.02%

**Q.** For CC1CCN(c2nc(-c3ccco3)c3c(c2C#N)CC(C)(C)OC3)CC1, which viability increase is on record?
**A.** -6.85%

**Q.** Which viability increase does the source give for CCCn1c(CN2CCN(C(=O)OCC)CC2)nc2c1c(=O)n(C)c(=O)n2C here?
**A.** -2.59%

**Q.** Which viability increase does the source give for Cc1ccc(C)c(N2CCN(CC(=O)Nc3ccc4[nH]c(=O)[nH]c4c3)CC2)c1 here?
**A.** -5.54%

assay: growth suppression of beta-catenin knockout HCT116, pilot screen, human colon tumor cells (AID 823); details: CellTiter-Glo, 60 h, at 10 µM, hits give low values;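 further: 0% = wells killed by 20 µM Hyamine and 100% = untreated DMSO cell wells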

**Q.** For CCOc1ccc(OCC)c(Nc2cc(C)nc3ncnn23)c1, which viability is on record?
**A.** 90%

**Q.** Which viability does the source give for O=C(COc1ccc(Cl)cc1)OCC(=O)N1CCCC1 here?
**A.** 94.5%

**Q.** For O=C(CSc1nnc(-c2ccccn2)n1Cc1ccco1)c1ccc(Cl)cc1, which viability is on record?
**A.** 85.8%

**Q.** For CCc1ccccc1NC1c2ccccc2C(=O)N1Cc1ccco1 (stereo not given), which viability is on record?
**A.** 97.1%

**Q.** With C=C1CC2C=C(NC(C)=O)CC(C1)C2 (stereo not given) as the compound, how does the viability read?
**A.** 98.6%

**Q.** For O=C(NC1CCCc2ccccc21)C1CCN(c2c(N3CCCC3)c(=O)c2=O)CC1 (stereo not given), which viability is on record?
**A.** 92.4%

**Q.** With CSc1cccc(NS(=O)(=O)c2cccc3nsnc23)c1 as the compound, how does the viability read?
**A.** 88.6%

**Q.** Which viability does the source give for O=C1c2oc3ccccc3c(=O)c2C(c2cccc(O)c2)N1c1ccccn1 (stereo not given) here?
**A.** 82.2%

**Q.** Which viability does the source give for COc1cc(SC)ccc1C(=O)Nc1ccc2c(c1)OCCO2 here?
**A.** 67.1%

**Q.** For Cc1occc1-c1nc(-c2ccccn2)no1, which viability is on record?
**A.** 71.2%

**Q.** For Cc1ccccc1NS(=O)(=O)c1cccc(-c2nnc(-c3ccccc3)o2)c1, which viability is on record?
**A.** 93.6%

**Q.** Which viability does the source give for O=C(N[C@@H](Cc1ccccc1)C(=O)O)c1cccnc1 here?
**A.** 96.1%

**Q.** Which viability does the source give for COc1ccccc1-n1c2c(cc(C(=O)N3CCC(C)CC3)c1=O)C(=O)CC(C)(C)C2 here?
**A.** 101%

**Q.** For O=C(c1cc(-c2ccccc2O)on1)N1CCCC1, which viability is on record?
**A.** 105%

**Q.** With CSc1ccc(S(=O)(=O)Nc2ccc3c(c2)OCCO3)cc1 as the compound, how does the viability read?
**A.** 62.2%

**Q.** For Cn1c(=O)c2c(nc(N3CCN(Cc4ccccc4)CC3)n2CCSc2ncccn2)n(C)c1=O, which viability is on record?
**A.** 100%

**Q.** For Cc1cccc(-c2nc(CS(=O)CC(=O)N3CCc4ccccc4C3)c(C)o2)c1 (stereo not given), which viability is on record?
**A.** 84.8%

**Q.** For CCCN1CCN(C(=O)Cn2ncc3ccccc32)CC1, which viability is on record?
**A.** 100%

**Q.** With Cc1ccc(CNC(=O)CS(=O)Cc2nc(-c3cccs3)oc2C)cc1 (stereo not given) as the compound, how does the viability read?
**A.** 90.5%

**Q.** Which viability does the source give for CC(C)N(Cc1nc(-c2ccccc2)no1)C(=O)COc1ccccc1 here?
**A.** 88.2%

**Q.** Which viability does the source give for COc1ccc(Cl)cc1NC(=O)Cn1c(=O)n2nc(C)nc2c2ccccc21 here?
**A.** 90.9%

**Q.** Which viability does the source give for COc1cc2c(=O)n(Cc3ccccc3)c(=O)n(CC(=O)NCC3CCCO3)c2cc1OC (stereo not given) here?
**A.** 97.9%

**Q.** For O=C(Cc1cc(=O)[nH]c(=O)[nH]1)N1CCN(C(=O)c2ccco2)CC1, which viability is on record?
**A.** 95.6%

**Q.** For O=S(=O)(NCCSc1nc2ccccc2o1)c1ccccc1, which viability is on record?
**A.** 94.4%

**Q.** Which viability does the source give for Cc1cc(Nc2cc(C(=O)O)ccc2C)n2ncnc2n1 here?
**A.** 95.9%

**Q.** For CC1CN(c2nc3c(c(=O)[nH]c(=O)n3C)n2Cc2ccccc2F)CC(C)O1 (stereo not given), which viability is on record?
**A.** 99.1%

**Q.** Which viability does the source give for COc1ccc(-c2cn3c(C)c(C(=O)NC(C)(C)C)sc3n2)cc1 here?
**A.** 81.5%

**Q.** With C=C(C)Cn1c(C2CC(=O)N(c3ccccc3F)C2)nc2ccccc21 (stereo not given) as the compound, how does the viability read?
**A.** 100%

**Q.** Which viability does the source give for O=C1C2CCCN2C(c2ccc(F)c(F)c2)N1c1cccc(Cl)c1 (stereo not given) here?
**A.** 101%

**Q.** With COc1ccc(C2CC(=O)N3CN(c4ccc(C)c(Cl)c4)CSC3=C2C#N)cc1 (stereo not given) as the compound, how does the viability read?
**A.** 90.1%

**Q.** Which viability does the source give for O=C(c1ccco1)c1cn[nH]c1-c1ccc(Cl)cc1O here?
**A.** 95.6%

**Q.** Which viability does the source give for O=C(Cn1cc(C(=O)c2cccs2)c2ccccc21)NCc1ccc2c(c1)OCO2 here?
**A.** 94.6%

**Q.** Which viability does the source give for O=C(NCCCN1CCOCC1)C1CCC(=O)N1CCc1ccccc1 (stereo not given) here?
**A.** 103%

**Q.** With O=C(Nc1ccc2c(c1)OCO2)C(c1ccccc1)N1CCCCC1 (stereo not given) as the compound, how does the viability read?
**A.** 80.6%

**Q.** Which viability does the source give for COc1ccccc1-n1c(CNC(=O)c2ccco2)nnc1SCC(=O)Nc1nccs1 here?
**A.** 77.4%

**Q.** Which viability does the source give for Cc1c(N2C(=O)CSC23C(=O)Nc2ccccc23)c(=O)n(-c2ccccc2)n1C (stereo not given) here?
**A.** 90.4%

**Q.** Which viability does the source give for CCCc1nnc(NC(=O)CCC(=O)O)s1 here?
**A.** 92.8%

**Q.** With CC1CCN(c2nc(-c3ccco3)c3c(c2C#N)CC(C)(C)OC3)CC1 as the compound, how does the viability read?
**A.** 90.8%

**Q.** For CCCn1c(CN2CCN(C(=O)OCC)CC2)nc2c1c(=O)n(C)c(=O)n2C, which viability is on record?
**A.** 92.3%

**Q.** Which viability does the source give for Cc1ccc(C)c(N2CCN(CC(=O)Nc3ccc4[nH]c(=O)[nH]c4c3)CC2)c1 here?
**A.** 92.9%
